Screening results deposited in PubChem BioAssay by National Center for Advancing Translational Sciences (NCATS).
Shown are actives, neighbours in structure and some others; about 13% of the full set was active somewhere.
Sfp inh: qHTS Assay for Inhibitors of Bacillus subtilis Sfp phosphopantetheinyl transferase (PPTase); 4'-phosphopantetheinyl transferase ffp (Bacillus subtilis), Q9F4F7; Biochemical Sfp PPTase activity, qHTS; Potency, µM, inactives show largest response in the series, negative = inhibition, most hits filed as inhibitors; 310,000 compounds, 3.5% hits; AID 1490, 2009;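 also: the enzyme is Sfp with the accession as filed and its product quenches rhodamine fluorescence; potency is read from the fitted curve at half-maximal effect; 0% = enzyme reaction without inhibitor and -100% = no enzyme wells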
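Compounds were incubated with enzyme (final 15 nM) for 15 min at room temperature before substrate addition started the reaction. Fluorescence at 525 nm excitation, 598 nm emission was recorded immediately and after 30 minutes.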
KDM4E inh: qHTS Assay for Inhibitors of Human Jumonji Domain Containing 2E (JMJD2E); 230,000 compounds, 1.6% hits; JMJD2E catalytic domain, FDH-coupled NADH fluorescence (FDH is formaldehyde dehydrogenase); Lysine-specific demethylase 4E (Homo sapiens), B2RXH2; Potency, µM (top dose mostly 57.1 µM), for the others: at the highest dose activity change, negative = inhibition, most hits filed as inhibitors; active = well fitted inhibition curve with a large enough effect, not every such curve was filed as active; inconclusive = small, poorly fitted or top-dose-only effect, or another doubt; inactive = no such curve, though single readings can be large or run the other way;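 also: potency is read from the fitted curve at half-maximal effect; 0% = wells with enzyme and -100% = buffer wells without enzyme; nearly all actives have a fitted effect of over 50% in size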
Target sequence (B2RXH2 1-337 limits assumed): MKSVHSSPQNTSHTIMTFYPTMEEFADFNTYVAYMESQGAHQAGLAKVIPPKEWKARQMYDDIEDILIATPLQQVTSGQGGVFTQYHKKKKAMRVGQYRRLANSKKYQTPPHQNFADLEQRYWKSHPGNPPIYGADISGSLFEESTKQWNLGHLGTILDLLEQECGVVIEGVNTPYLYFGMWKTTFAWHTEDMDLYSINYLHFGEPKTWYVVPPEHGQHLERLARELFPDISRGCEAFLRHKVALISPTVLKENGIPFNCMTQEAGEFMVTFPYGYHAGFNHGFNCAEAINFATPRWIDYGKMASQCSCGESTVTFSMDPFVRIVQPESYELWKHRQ
Lamin A splicing: qHTS Assay for Modulators of Lamin A Splicing; HeLa LMNA splicing GFP/RFP minigene ratio, 48 h; Potency, µM (series often up to 46.1 µM), for inactives: at the top dose ratio change, negative = inhibition, most hits filed as inhibitors; 200,000 compounds, 0.01% hits; active = well fitted inhibition curve with a large enough effect in the signal ratio, with a control signal flat, not every such curve was filed as active; inconclusive = small, poorly fitted or top-dose-only effect, or effect the other way, or a change in a side signal; the % refers to the signal ratio; also: potency is read from the fitted curve at half-maximal effect; % is scaled to controls: 0 for no effect and ±100 for the full control effect
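S3 HeLa stable clones carrying a lamin A-EGFP splicing minigene plus DsRed2 were seeded at 600 cells/well in Opti-MEM with 2% FBS, pin-dosed and incubated 48 h at 37°C. Acumen cytometry (488 nm) gave the GFP/RFP total-intensity ratio.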
miR-21 act: qHTS Assay for Modulators of miRNAs and/orActivators of miR-21. Potency, µM (titrated, usually from 38.3 µM), for the others: at the top dose activity change, positive = activation, usual class: activators. 340,000 tested, under 10 active. HeLa miR-21 FLuc reporter, luciferase, 48 h;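 also: % of control where 0% means no effect; miR-21 action dims this reporter so a rising signal means less miR-21 action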
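Compounds were titrated across several concentrations (up to approximately 40 uM) and incubated 48 hours with HeLa miR-21-FLuc reporter cells (miR-21 target sequence downstream of FLuc, endogenous miR-21). Readout was firefly luciferase luminescence after lytic detection reagent.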
ALDH1A1 inh: qHTS Assay for Inhibitors of Aldehyde Dehydrogenase 1 (ALDH1A1) | Aldehyde dehydrogenase 1A1 (Homo sapiens), P00352 | Purified ALDH1A1, NADH fluorescence, propionaldehyde substrate | Potency, µM (series often up to 75.3 µM), inactives show at the highest dose activity, negative = inhibition, hits mostly inhibitors | 220,000 compounds, 7.3% hits; active = well fitted inhibition curve with a large enough effect, not every such curve was filed as active; inconclusive = small, poorly fitted or top-dose-only effect, or another doubt; inactive = no such curve, though single readings can be large or run the other way;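 also: potency is read from the fitted curve at half-maximal effect; plate controls were no enzyme wells and a reference inhibitor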
G9a inh: qHTS Assay for Inhibitors of Histone Lysine Methyltransferase G9a; Histone-lysine N-methyltransferase EHMT2 (Homo sapiens), Q96KQ7; G9a H3K9 monomethylation, AlphaScreen, 2 h; Potency, µM (series often up to 102 µM), without a hit: top-dose activity, negative = inhibition, most hits filed as inhibitors; 350,000 compounds, 8.8% hits; AID 504332, 2011; also: potency is read from the fitted curve at half-maximal effect; % is scaled to controls: 0 for no effect and ±100 for the full control effect; nearly all actives have a fitted effect of over 75% in size
Target sequence (Q96KQ7 913-1193 limits assumed): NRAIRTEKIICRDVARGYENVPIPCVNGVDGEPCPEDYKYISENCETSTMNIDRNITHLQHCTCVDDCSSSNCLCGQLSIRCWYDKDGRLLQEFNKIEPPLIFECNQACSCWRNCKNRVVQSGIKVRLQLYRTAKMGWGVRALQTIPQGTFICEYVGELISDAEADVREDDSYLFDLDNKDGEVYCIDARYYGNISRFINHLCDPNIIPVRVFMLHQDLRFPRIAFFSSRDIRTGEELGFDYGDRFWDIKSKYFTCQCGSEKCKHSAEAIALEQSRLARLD
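Readings reflect AlphaScreen signal from monomethyl-H3K9 antibody detection. HMT at 20 nM; substrate b-H3K9 500 nM; cofactor SAM 20 uM; 2 h RT reaction; compounds tested as titrations in qHTS with 15 min preincubation.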
* = called active by the depositor; ? = inconclusive; nt = no result shown; ! = not active in a repeat; [ ] = dose if it differs, or a comment. Unless noted, calls follow the shape of the dose curve; as a rule, active = well fitted curve in the direction sought with a large enough effect; inconclusive = small, poorly fitted or top-dose-only effect, or another doubt; inactive = no such curve, though single readings can be large; an effect the other way counts as inactive or inconclusive.

SMILES	Sfp inh	KDM4E inh	Lamin A splicing	miR-21 act	ALDH1A1 inh	G9a inh
CCc1oc(C(=O)O)cc1CN(CC)CC	13.6%	7.0%	3.1%	-4.6%	7.3%	-27.3%[59 µM]
O=C(CCn1cnc2onc(-c3ccc(F)cc3)c2c1=O)Nc1ccc(F)c(Cl)c1	nt	nt	-0.6%[46 µM]	?	nt	-1.5%[59 µM]
Cc1ccc(-n2c(-c3ccco3)n[nH]c2=S)cc1	79.4µM*	?	nt	1.4%	-15.9%	nt
Cc1ccc(S(=O)(=O)Oc2ccc(/C=C3/N=C(c4ccccc4)OC3=O)cc2)cc1	?	2.8%	6.9%	-0.1%	8.91µM*	?
CC1Cc2cc(S(=O)(=O)NCc3ccc(N(C)C)cc3)ccc2N1C(=O)C1CCC1 (stereo unspecified)	nt	nt	3.7%[46 µM]	19.7%	nt	11.2µM*
Cc1ccc2c(C)c(C(=O)NCC(c3ccc(Cl)cc3)N3CCOCC3)oc2c1 (stereo unspecified)	nt	nt	?	12.2%	nt	12.6µM*
CCOC(=O)C(CC(=O)O)NCc1ccco1 (stereo unspecified)	?	-23.8%	nt	-3.1%	nt	39.8µM*
COc1ccc(C[C@H]2CN3C(=NC[C@@H]3C(C)C)N2C[C@H](C)NC(=O)c2ccc(C)c(Br)c2)cc1	4.3%	4.5%	nt	1.6%	-6.5%	?
COc1ccc(-c2cc(C(=O)N3CCCc4ccccc43)no2)cc1	3.4%	2.4%	?	-24.1%	3.98µM*	18.4%[59 µM]
CCCn1c(O)c(CN2CCCCC2)c(C)c(C#N)c1=O	-3.4%	?	7.6%	6.0%	?	-19.8%[59 µM]
Cn1cccc1C(=O)N1CCC2(CCCN(Cc3nccs3)C2)CC1	8.1%	nt	nt	nt	-3.1%	0.6%[12.7 µM]
CCCCn1cc(S(=O)(=O)c2ccccc2)c(=O)c2cc(F)c(N3CCC(C)CC3)cc21	nt	nt	10.9%[46 µM]	1.9%	nt	12.4%[59 µM]
CC(c1ccc(F)cc1)n1cc(C(=O)NCCN(C)C)nn1 (stereo unspecified)	17.3%	6.5%	13.3%[46 µM]	-1.6%	3.9%	44.7µM*
CCOC(=O)c1c(C)n(C)c2ccc(OC)c(NC(=O)CN3CCN(C(=O)c4ccco4)CC3)c12	7.4%	-13.0%	-4.0%	-6.6%	7.94µM*	31.6µM*
O=C1CC(SCc2nc3ccccc3[nH]2)C(=O)N1c1cccc(F)c1 (stereo unspecified)	?	?	20.7%	-1.9%	12.6µM*	?
COc1ccccc1Cc1nc2ccccc2nc1SCC(=O)NCc1ccccc1Cl	nt	nt	2.8%[46 µM]	-1.9%	nt	11.0%[59 µM]
Cc1cccc(/C=N/NC(=O)Cn2nccc2C)n1	50.1µM*	-9.0%	-14.5%	-2.7%	8.3%	7.3%
CCOC(=O)N1CCN(Cc2nc3c(c(=O)n(C)c(=O)n3C)n2Cc2cc(C)ccc2C)CC1	3.4%	-4.3%	2.1%	-10.3%	0.891µM*	-28.4%[59 µM]
COc1ccc(C2C=C(Nc3ccccc3)C(=O)N2c2ccccc2)cc1OC (stereo unspecified)	?	?	?	-54.1%	?	8.91µM*
COC(=O)c1ccc(N)cc1O	10.6%	6.9%	16.1%	-3.1%	0.6%	1.0%[59 µM]
C=CCn1c(-c2ccoc2)n[nH]c1=S	-26.8%	?	6.7%[0.0737 µM]	-3.6%	?	26.4%[0.501 µM]
O=C(Cc1c[nH]c2ccccc12)N[C@@H](Cc1c[nH]c2ccccc12)C(=O)O	1.6%	nt	nt	-0.3%	nt	3.8%
CCN(C(=O)CSc1nnc(Nc2cccc(C)c2C)s1)C1CCS(=O)(=O)C1 (stereo unspecified)	14.6%	1.7%	-3.8%	-2.5%	3.5%	-5.9%[59 µM]
